Screens (PubChem)
Most compounds without a hit are left out; they make up all but 2.7% or so of the library.
FAS-TE inh: FAS thioesterase domain inhibitors, primary screen, biochemical, fluorescence intensity, uHTS. recombinant FAS-TE, OMFH fluorogenic substrate, fluorescence endpoint. inhibition, % at 15 µM. 360,000 tested, 0.67% active. AID 602261, 2012;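 active = compounds whose normalised, plate-corrected inhibition of enzyme fluorescence in the single-dose primary screen is 50% or more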;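 also: 0% = DMSO with enzyme and 100% = substrate without enzyme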
Neddyl block: inhibitors of cullin neddylation, primary screen, biochemical, TR-FRET, uHTS, NAE and Ubc12; NEDD8-conjugating enzyme Ubc12 (Homo sapiens) + NEDD8-activating enzyme E1 regulatory …; calls only at 25 µM; 360,000 tested, 0.58% active; in the data active = inhibition above about 36%
Target sequence (P61081 whole entry, looked up): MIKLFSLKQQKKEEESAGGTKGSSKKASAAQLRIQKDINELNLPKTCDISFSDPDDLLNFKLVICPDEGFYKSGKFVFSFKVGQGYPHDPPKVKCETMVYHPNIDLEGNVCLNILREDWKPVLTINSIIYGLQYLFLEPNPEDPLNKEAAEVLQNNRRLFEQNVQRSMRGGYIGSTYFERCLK
Target sequence (Q13564 whole entry, looked up): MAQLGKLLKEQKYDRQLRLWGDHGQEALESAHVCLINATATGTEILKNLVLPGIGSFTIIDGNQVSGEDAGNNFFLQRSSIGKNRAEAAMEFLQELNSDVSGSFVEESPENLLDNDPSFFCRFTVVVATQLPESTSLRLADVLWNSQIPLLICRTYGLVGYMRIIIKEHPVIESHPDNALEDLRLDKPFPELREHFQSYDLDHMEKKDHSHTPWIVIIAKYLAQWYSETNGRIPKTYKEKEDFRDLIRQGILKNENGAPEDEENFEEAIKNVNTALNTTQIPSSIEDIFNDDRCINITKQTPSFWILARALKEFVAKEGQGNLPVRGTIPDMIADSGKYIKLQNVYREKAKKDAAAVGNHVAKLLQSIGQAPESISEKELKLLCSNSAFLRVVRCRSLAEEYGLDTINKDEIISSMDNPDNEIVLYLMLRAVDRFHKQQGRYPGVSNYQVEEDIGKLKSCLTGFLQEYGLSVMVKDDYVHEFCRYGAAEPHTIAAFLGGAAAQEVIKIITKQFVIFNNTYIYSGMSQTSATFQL
PfGluPho inh: PfG6PD enzyme inhibitors, primary screen, biochemical, fluorescence intensity, uHTS | glucose-6-phosphate dehydrogenase-6-phosphogluconolactonase (Plasmodium falciparum 3D7) | PfGluPho enzyme, NADPH resazurin-diaphorase fluorescence | inhibition, % at 20 µM | 350,000 tested, 0.78% active | AID 504690, 2011;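 active = inhibition reaching at least a set limit at 20 µM in the primary screen, cut at about 59% in these data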;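 also: 0% = DMSO wells with substrate and 100% = DMSO wells lacking glucose-6-phosphate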
proKLK7 act: proKLK7 zymogen activators, primary screen, biochemical, fluorescence intensity; Kallikrein-7 (Homo sapiens), P49862; purified proKLK7, EDANS-DABCYL substrate fluorescence; 100% is mature enzyme control, 0% vehicle; activation, % at 7 µM; 370,000 tested, 0.9% active;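 active = activation above the mean of all tested compounds plus 3 SD, computed per campaign excluding outliers beyond control limits, cut at about 13% in these data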
PfG6PD confirm: PfG6PD inhibitors, hit retest, confirmation, biochemical, fluorescence intensity, single concentration; shares compounds with PfGluPho inh; recombinant PfGluPho, NADPH-diaphorase-resazurin fluorescence; inhibition, % at 20 µM; 2,400 tested, 34% active;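 active = inhibition of at least 50% at 20 µM in any single replicate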;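 also: 0% = DMSO with substrate and 100% = DMSO lacking glucose-6-phosphate substrate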
Diaphorase 10uM: diaphorase inhibitors and chemical oxidizers, confirmation, counter-screen for P. falciparum G6PD inhibitor project, biochemical, fluorescence intensity, 10 µM NADPH; shares compounds with PfGluPho inh; diaphorase-coupled resazurin reduction, NADPH 10 uM; inhibition, % at 20 µM; 820 tested, 39% active; AID 504862, 2011;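 active = average inhibition reaching 50% or more with the compound at 20 µM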;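 also: resorufin red fluorescence formed as diaphorase reduces resazurin using NADPH; 0% = DMSO with enzyme and 100% = DMSO without enzyme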
Diaphorase 30uM: diaphorase inhibitors and chemical oxidizers, confirmation, counter-screen for P. falciparum G6PD inhibitor project, biochemical, fluorescence intensity, 30 µM NADPH | shares compounds with PfGluPho inh | Diaphorase/resazurin coupled assay, resorufin fluorescence | inhibition, % at 20 µM | 820 tested, 29% active;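 active = inhibition averaging 50% or more, tested at 20 µM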;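 also: 0% = DMSO with enzyme and 100% = DMSO wells lacking diaphorase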
An asterisk follows results filed as active; i = inactive; x = not tested or not shown.

SMILES | FAS-TE inh | Neddyl block | PfGluPho inh | proKLK7 act | PfG6PD confirm | others
CC1=CN2C(=N)/C(=C/c3ccc([N+](=O)[O-])o3)C(=O)N=C2S1 | 2 | i | 59* | 0 | 73* | Diaphorase 10uM=26;Diaphorase 30uM=35
CCOC(=O)Cc1c(Cl)c2ccccc2[nH]c1=O | -4 | i | -1 | 0 | x
CN(C1CCCCC1)S(=O)(=O)c1ccc(=S)[nH]c1 | -8 | i | 61* | 1 | 17
O=C(Nc1ccc(OC(F)(F)F)cc1)Nc1c(-c2ccc(C(F)(F)F)cc2)nc2ncccn12 | x | x | x | 1 | x
O=C(CSc1nnc(-c2ccco2)n1-c1ccc(Cl)cc1)Nc1cccc2ccccc12 | x | x | x | 1 | x
CN(Cc1ccccc1)C(=O)OCc1cn(Cc2cc(F)ccc2F)nn1 | x | x | x | 0 | x
COc1ccc(C(CCN2CCCC2)c2c(OC)cc(OC)c3c(-c4ccccc4)cc(=O)oc23)cc1 (stereo not given) | -6 | i | 6 | -2 | x
Cc1cc(C)c(Nc2n[nH]c(=S)s2)cc1C | -8 | i | 67* | 0 | 28
CCn1c(SCC(=O)Nc2ccc3c(c2)OCO3)nnc1-c1cnccn1 | -8 | i | 83* | 1 | 46
COC(=O)c1cc(S(=O)(=O)N2CCCN(C(C)=O)CC2)cn1C | x | x | x | 0 | x
COc1cc(N)c2ncccc2c1OC | -5 | i | 70* | 4 | 74* | Diaphorase 10uM=22;Diaphorase 30uM=8
CCC1(CC)NC(=O)N(CC(=O)OC(C)C(=O)Nc2ccc(S(N)(=O)=O)cc2)C1=O (stereo not given) | -9 | i | 8 | 1 | x
O=C(c1cc2nc(-c3ccco3)cc(C(F)(F)F)n2n1)N1CCN(Cc2ccccc2)CC1 | 4 | x | 4 | 1 | x
COC(=O)C[C@H]1C=C[C@H](NC(=O)Nc2ccccc2OC)[C@@H](CO)O1 | x | i | x | 1 | x
COc1cc(NS(=O)(=O)c2cc3[nH]c(=O)c(=O)[nH]c3cc2C)cc(OC)c1OC | -7 | i | 63* | 0 | 0
Cc1cc(C)c2c(=O)n(CC(=O)NCCCN3CCOCC3)sc2n1 | 4 | i | 70* | x | x
CNc1cncc(-c2c(OC)cccc2OC)n1 | -9 | x | x | 12 | x
O=C(OCc1cn(Cc2c(F)cccc2F)nn1)N1CCCC1 | x | x | x | 0 | x
COc1ccc2nc(NC(=S)NC(=O)c3ccco3)sc2c1 | 2 | i | 21 | -1 | x
Cc1ccc(-n2c(SCC(=O)Nc3ccc(S(=O)(=O)Nc4cc(C)nc(C)n4)cc3)nnc2-c2ccc(C(C)(C)C)cc2)cc1 | x | x | x | 0 | x
Cc1ccc(S(=O)(=O)N2CCN(C(=O)CN3CCN(c4ccc(O)cc4)CC3)CC2)cc1 | 6 | i | 64* | 1 | 25
COc1cccc(CNC(=O)[C@@H]2CCCN2C(=O)[C@H]2CCCCN2C(=O)c2cccc3ccccc23)c1 | -2 | i | x | x | x
O=S(=O)(/N=S1\CC=CCN1S(=O)(=O)c1ccccc1)c1ccccc1 (stereo not given) | 0 | i | 64* | -1 | 22
Cc1ccc(-c2ccc3nnc(SCC(N)=O)n3n2)cc1 | -3 | x | 1 | 6 | x
COC(=O)C1=CNC=C(C(=O)OC)C1c1cccc(OC)c1 | -7 | x | 3 | 6 | x
O=C(Nc1ccc(N2CCN(C(=O)c3ccco3)CC2)c(Cl)c1)c1cc2ccccc2o1 | 25 | x | 90* | -2 | 43* | Diaphorase 10uM=47;Diaphorase 30uM=44
O=C(CCc1ccc(O)c(O)c1)N/N=C/c1ccc2c(c1)OCO2 | -3 | i | 62* | 1 | 34
CSc1cnn(Cc2ccccc2)c(=O)c1SCc1ccccc1 | 22 | i | 66* | -1 | -6
CC(C)[C@@H]1NC(=O)[C@@H]2CSCCS(=O)(=O)N2C1=O | x | x | x | -1 | x
